Results filed as inconclusive are left out. The source made the active and inactive calls. How the source made its calls, unless noted: active means hit-call score of the fitted dose curve at least 0.9, where 1 is the maximum; inconclusive means response in the unintended direction; inactive means score below 0.9.
Columns and labels:
[1] = read-out: glucuronosyltransferase (UGT1A1), UGT1A1 (gene 54658); assay: CLD_UGT1A1_24hr: CellzDirect (CLD) Gene Expression Assay for glucuronosyltransferase (UGT1A1) at 24 hours (AID 2283696)
In short: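 UGT1A1 transcript induction was measured by quantitative nuclease protection assay (chemiluminescence) in human hepatocyte cultures 24 h after daily fresh dosing, with 0.2% DMSO as vehicle and baseline.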

[2] = read-out: ABC Transporter (ABCB11), ABCB11 (gene 8647); assay: CLD_ABCB11_48hr: CellzDirect (CLD) Gene Expression Assay for ABC Transporter (ABCB11) at 48 hours (AID 2283697)
In short: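 Induction of ABCB11 mRNA relative to 0.2% DMSO, measured at 48 h by qNPA chemiluminescence. Cultured human hepatocytes (two donors) received fresh dosing solutions at several concentrations on two consecutive days.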

[3] = read-out: Cytochrome P450 3A4 (Homo sapiens) (UniProt P08684); assay: CLD_CYP3A4_48hr: CellzDirect (CLD) Gene Expression Assay for xenobiotic metabolism (CYP3A4) at 48 hours (AID 2283698)
In short: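 CYP3A4 induction read by qNPA chemiluminescence after 48 h, with fresh dosing solutions on consecutive days, in cultured human hepatocytes (two donors). Vehicle 0.2% DMSO as baseline; microscopy-based cytotoxicity annotated yes/no alongside data.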

[4] = read-out: Cytochrome P450 2B6 (Homo sapiens) (UniProt P20813); assay: CLD_CYP2B6_48hr: CellzDirect (CLD) Gene Expression Assay for xenobiotic metabolism (CYP2B6) at 48 hours (AID 2283699);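 further: actives raise transcript level above DMSO so potency reflects induction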
In short: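 CYP2B6 transcript induction, read by quantitative nuclease protection (S1 digestion, chemiluminescent detection) 48 h after dosing, is fitted upward against 0.2% DMSO. Cultured human liver primary cells, two donor preparations, received fresh chemical daily over multiple concentrations.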

[5] = read-out: Cytochrome P450 2C9 (Homo sapiens) (UniProt P11712); assay: CLD_CYP2C9_48hr: CellzDirect (CLD) Gene Expression Assay for xenobiotic metabolism (CYP2C9) at 48 hours (AID 2283701; active means hit-call score of the fitted dose curve at least 0.9, where 1 is the maximum; inactive means score below 0.9)
In short: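 mRNA level measured by quantitative nuclease protection (S1 digestion, chemiluminescent detection) in lysates of human primary hepatocytes exposed 48 h with daily re-dosing. Induction fitted positively versus 0.2% DMSO; morphology-based cytotoxicity flagged yes/no.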

[6] = read-out: xenobiotic metabolism (CYP1A2), CYP1A2 (gene 1544); assay: CLD_CYP1A2_48hr: CellzDirect (CLD) Gene Expression Assay for xenobiotic metabolism (CYP1A2) at 48 hours (AID 2283703)
In short: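 Cytotoxicity was flagged yes/no from morphology, while CYP1A2 transcript induction was detected by qNPA chemiluminescence after a 48-hour exposure. Human primary hepatocyte cultures from separate donors received fresh dosing solutions daily over two days, with 0.2% DMSO as vehicle and baseline.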

[7] = read-out: Glyceraldehyde-3-phosphate dehydrogenase (Homo sapiens) (UniProt P04406); assay: CLD_GAPDH_48hr: CellzDirect (CLD) Gene Expression Assay for Baseline Control (Glyceraldehyde 3-phosphate dehydrogenase) at 48 hours (AID 2283706);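 further: active means higher GAPDH mRNA than DMSO vehicle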
In short: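 GAPDH baseline-control readout: qNPA chemiluminescent mRNA quantitation in human liver primary cells 48 h after daily dosing on two consecutive days, vehicle 0.2% DMSO; gain of signal fitted against DMSO, cytotoxicity flagged by phase-contrast morphology.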

[8] = read-out: sulfotransferase (SULT2A), SULT2A1 (gene 6822); assay: CLD_SULT2A_48hr: CellzDirect (CLD) Gene Expression Assay for sulfotransferase (SULT2A) at 48 hours (AID 2283710);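 further: hits raise SULT2A1 transcript above the 0.2% DMSO vehicle baseline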
In short: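 SULT2A1 transcript measured by qNPA chemiluminescence in human primary hepatocyte cultures after 48 h, with fresh dosing solutions on two consecutive days; gain-of-signal fitting against 0.2% DMSO vehicle; cytotoxicity annotated from phase-contrast morphology.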

[9] = read-out: HMG-CoA synthase (HMGCS2), HMGCS2 (gene 3158); assay: CLD_HMGCS2_48hr: CellzDirect (CLD) Gene Expression Assay for HMG-CoA synthase (HMGCS2) at 48 hours (AID 2283711)
In short: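 mRNA induction read by qNPA chemiluminescence, 48 h after dosing. Cultured primary human liver cells (two donor preparations) received fresh compound daily over two days against 0.2% DMSO vehicle; morphology-based cytotoxicity noted alongside.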

[10] = CLD_ACTIN_48hr: CellzDirect (CLD) Gene Expression Assay for Baseline Control (Actin) at 48 hours (AID 2283702)
In short: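 Background-control actin mRNA read by qNPA chemiluminescence at 48 h. Human hepatocyte cultures from two donors received fresh multi-concentration chemical doses daily for two days; 0.2% DMSO served as vehicle baseline.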

[11] = read-out: xenobiotic metabolism (CYP1A1), CYP1A1 (gene 1543); assay: CLD_CYP1A1_48hr: CellzDirect (CLD) Gene Expression Assay for xenobiotic metabolism (CYP1A1) at 48 hours (AID 2283705)
In short: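 CYP1A1 transcript measured by quantitative nuclease protection (chemiluminescent) 48 h after two daily treatments of human hepatocyte cultures, versus 0.2% DMSO. Morphology-based cytotoxicity flags accompany data; two donor preparations used.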

[12] = CEETOX_H295R_MTT_cell_viability: Viability Assessment in the CeeTox HT-H295R MTT Assay (AID 2283718; active means hit-call score of the fitted dose curve at least 0.9, where 1 is the maximum; inactive means score below 0.9;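 on AC50: curve fitted both ways so AC50 may mark viability loss or gain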)
In short: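 H295R cells prestimulated 48 h with 10 uM forskolin, then exposed 48 h to test chemical (0.1% DMSO final). Viability by MTT (0.5 mg/ml, 4 h, 37 C), absorbance 570/650 nm; percent change versus DMSO, bidirectional fit.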

[13] = read-out: organic anion transporter (SLCO1B1), SLCO1B1 (gene 10599); assay: CLD_SLCO1B1_48hr: CellzDirect (CLD) Gene Expression Assay for organic anion transporter (SLCO1B1) at 48 hours (AID 2283707)
In short: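 SLCO1B1 transcript quantified by qNPA with chemiluminescent readout after 48 h of once-daily chemical exposure. Cultured human primary hepatocytes came from two donors, with 0.2% DMSO vehicle; positive-direction fitting against DMSO, cytotoxicity flagged by morphology.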

[14] = read-out: Broad substrate specificity ATP-binding cassette transporter ABCG2 (Homo sapiens) (UniProt Q9UNQ0); assay: CLD_ABCG2_48hr: CellzDirect (CLD) Gene Expression Assay for ABC Transporter (ABCG2) at 48 hours (AID 2283704)
In short: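 ABCG2 transcript measured at 48 h by quantitative nuclease protection (chemiluminescent) and fitted for increase relative to 0.2% DMSO. Hepatocyte cultures from separate donors got fresh compound daily over two days; morphology annotated cytotoxicity.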

[15] = STM_H9_OrnithineISnorm_perc: Stemina devTOX quickPredict H9 human embryonic stem cell (hESC)-based Assay for Ornithine (ORN) Metabolite Biomarker, Normalized (AID 2283712; active means hit-call score of the fitted dose curve at least 0.9, where 1 is the maximum; inactive means score below 0.9;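 further: ornithine released into spent medium during last day measured by mass spectrometry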)
In short: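 Ornithine secreted by H9 hESCs after 72h compound treatment (daily media/compound renewal) was quantified in final-day media by UPLC-HRMS. Values are isotope-standard-normalized, expressed relative to 0.1% DMSO, fitted in positive direction.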

[16] = STM_H9_CystineISnorm_perc: Stemina devTOX quickPredict H9 human embryonic stem cell (hESC)-based Assay for Cystine (CYSS) Metabolite Biomarker, Normalized (AID 2283713; active means hit-call score of the fitted dose curve at least 0.9, where 1 is the maximum; inactive means score below 0.9)
In short: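 Cells are held undifferentiated and treated for 72h, receiving fresh medium with compound every 24h. Cystine secreted during the final day is quantified by UPLC-HRMS against a labeled spike-in, then expressed relative to the DMSO vehicle median.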

[17] = STM_H9_OrnCyssISnorm_ratio: Stemina devTOX quickPredict H9 human embryonic stem cell (hESC)-based Assay for Ornithine (ORN):Cystine (CYSS) Ratio (AID 2283714)
In short: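 H9 hESC, 72h, q24h re-dose; last-day media → acetonitrile deproteinization → UPLC-HRMS. ORN:CYSS ratio from isotope-normalized EIC areas, vs 0.1% DMSO; MTX references on each plate.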

[18] = read-out: glucuronosyltransferase (UGT1A1), UGT1A1 (gene 54658); assay: CLD_UGT1A1_48hr: CellzDirect (CLD) Gene Expression Assay for glucuronosyltransferase (UGT1A1) at 48 hours (AID 2283709);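 further: actives increase expression relative to DMSO so potency refers to induction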
In short: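 Quantitative nuclease protection assay (chemiluminescent) for UGT1A1 mRNA at 48 h in human hepatocyte cultures from two donors, redosed daily with fresh solutions. Induction fitted relative to 0.2% DMSO; phase-contrast morphology annotated cytotoxicity.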

[19] = read-out: alkyl and aryl transferase (GSTA2), GSTA2 (gene 2939); assay: CLD_GSTA2_48hr: CellzDirect (CLD) Gene Expression Assay for alkyl and aryl transferase (GSTA2) at 48 hours (AID 2283708);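 further: active means mRNA induction above DMSO vehicle baseline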
In short: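 GSTA2 mRNA quantified by qNPA chemiluminescence in human primary hepatocyte lysates after 48 h of daily fresh chemical dosing. Increases fitted against 0.2% DMSO vehicle baseline; cytotoxicity from morphology annotated yes/no.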

Measured: AC50

Cytochrome P450 3A4 (Homo sapiens), sequence (P08684 whole entry, looked up): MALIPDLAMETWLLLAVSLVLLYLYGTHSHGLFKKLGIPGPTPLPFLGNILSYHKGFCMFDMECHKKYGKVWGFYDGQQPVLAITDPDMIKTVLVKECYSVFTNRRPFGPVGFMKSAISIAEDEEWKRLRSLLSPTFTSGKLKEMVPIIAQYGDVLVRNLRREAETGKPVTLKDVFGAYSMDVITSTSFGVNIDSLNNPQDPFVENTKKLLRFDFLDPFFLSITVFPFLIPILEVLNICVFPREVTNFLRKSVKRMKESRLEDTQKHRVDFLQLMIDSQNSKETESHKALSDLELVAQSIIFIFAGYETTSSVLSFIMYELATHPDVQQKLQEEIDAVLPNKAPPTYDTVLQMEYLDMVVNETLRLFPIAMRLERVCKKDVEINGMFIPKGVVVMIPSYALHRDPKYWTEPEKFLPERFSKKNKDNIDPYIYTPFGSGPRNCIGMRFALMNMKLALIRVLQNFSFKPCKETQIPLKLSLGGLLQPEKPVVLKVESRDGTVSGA
Glyceraldehyde-3-phosphate dehydrogenase (Homo sapiens), sequence (P04406 whole entry, looked up): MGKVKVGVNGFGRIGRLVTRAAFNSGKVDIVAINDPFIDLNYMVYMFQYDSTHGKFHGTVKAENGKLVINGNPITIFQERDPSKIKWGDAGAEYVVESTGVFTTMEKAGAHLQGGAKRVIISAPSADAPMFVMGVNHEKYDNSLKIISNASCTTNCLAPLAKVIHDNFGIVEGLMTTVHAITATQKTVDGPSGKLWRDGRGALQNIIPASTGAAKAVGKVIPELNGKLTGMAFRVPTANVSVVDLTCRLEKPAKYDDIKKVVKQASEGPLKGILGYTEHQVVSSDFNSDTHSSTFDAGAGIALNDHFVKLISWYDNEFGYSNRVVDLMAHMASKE
Broad substrate specificity ATP-binding cassette transporter ABCG2 (Homo sapiens), sequence (Q9UNQ0 whole entry, looked up): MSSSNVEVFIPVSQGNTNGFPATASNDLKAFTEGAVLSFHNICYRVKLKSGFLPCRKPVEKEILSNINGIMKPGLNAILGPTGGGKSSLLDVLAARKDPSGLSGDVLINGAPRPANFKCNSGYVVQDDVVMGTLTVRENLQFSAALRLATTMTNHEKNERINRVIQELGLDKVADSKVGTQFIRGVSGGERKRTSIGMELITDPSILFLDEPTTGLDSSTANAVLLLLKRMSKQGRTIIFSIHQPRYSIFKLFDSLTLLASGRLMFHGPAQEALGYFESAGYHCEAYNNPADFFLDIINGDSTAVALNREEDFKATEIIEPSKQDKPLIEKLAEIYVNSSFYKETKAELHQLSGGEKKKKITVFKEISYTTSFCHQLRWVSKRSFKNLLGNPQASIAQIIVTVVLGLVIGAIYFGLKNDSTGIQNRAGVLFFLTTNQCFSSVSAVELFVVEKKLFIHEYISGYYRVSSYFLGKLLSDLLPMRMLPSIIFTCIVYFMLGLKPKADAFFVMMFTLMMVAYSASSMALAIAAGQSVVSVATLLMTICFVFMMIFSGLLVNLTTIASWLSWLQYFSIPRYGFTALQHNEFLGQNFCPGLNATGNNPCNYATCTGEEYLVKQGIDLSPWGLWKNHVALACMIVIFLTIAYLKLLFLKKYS

CCOP(=O)(OCC)Oc1nc(Cl)c(Cl)cc1Cl
active: [4] 3.97 µM | [6] 4.58 µM
inactive: [1] | [2] | [3] | [5] | [7] | [8] | [9]

N#Cc1c(Cl)cccc1Cl
active: [3] 4.83 µM | [4] 1.44 µM
inactive: [1] | [5] | [10] | [11] | [8] | [12]

CC(C)N1C(=O)c2ccccc2NS1(=O)=O
inactive: [1] | [3] | [10] | [6] | [11] | [7] | [13] | [8] | [9]

CCCCC(O)(Cn1cncn1)c1ccc(Cl)cc1Cl (stereo unspecified)
active: [3] 1.89 µM | [4] 0.63 µM | [6] 3.97 µM | [11] 20 µM | [15] 85.1 µM | [16] 78.9 µM | [17] 76.5 µM
inactive: [1] | [5] | [10] | [14] | [8]

O=c1n(Cl)c(=O)n(Cl)c(=O)n1Cl
inactive: [1] | [2] | [4] | [5] | [6] | [11] | [13] | [8]

CN=C=S
inactive: [3] | [10] | [7]

CC(C)Nc1nc(Cl)nc(NC(C)C)n1
inactive: [11] | [8] | [12]
active: [3] 3.54 µM | [4] 3.11 µM | [6] 2.76 µM | [15] 0.0393 µM | [16] 5.93 µM | [17] 5.16 µM

CC(C)N1C(=O)N(c2ccccc2)CSC1=NC(C)(C)C
inactive: [5] | [6]
active: [3] 8.18 µM | [4] 4.31 µM | [11] 33.6 µM | [8] 33.1 µM

Nc1cnn(-c2ccccc2)c(=O)c1Cl
inactive: [3] | [11] | [7] | [13] | [8] | [12]
active: [6] 4.24 µM

O=P(O)(O)CCCl
active: [9] 0.000456 µM
inactive: [2] | [4] | [10] | [6] | [11] | [13] | [8]

CS(=O)(=O)c1ccc(C(=O)C2C(=O)CCCC2=O)c([N+](=O)[O-])c1
inactive: [2] | [4] | [5] | [10] | [6] | [7] | [8] | [9] | [15] | [16] | [17]

CCOC(=O)C(C)OC(=O)c1cc(Oc2ccc(C(F)(F)F)cc2Cl)ccc1[N+](=O)[O-] (stereo unspecified)
inactive: [12]
active: [3] 5.01 µM | [4] 20 µM | [6] 20 µM | [11] 20 µM | [18] 7 µM | [8] 4.61 µM | [9] 0.241 µM

CC(C)Oc1cccc(NC(=O)c2ccccc2C(F)(F)F)c1
inactive: [5] | [18] | [8]
active: [4] 5.34 µM | [6] 7.17 µM | [11] 36.6 µM | [12] 71.1 µM

CCCN(CC)CC1COC2(CCC(C(C)(C)C)CC2)O1 (stereo unspecified)
inactive: [4] | [5] | [7] | [9] | [15] | [12]
active: [3] 2.82 µM | [6] 0.199 µM | [11] 3.97 µM | [8] 0.0474 µM | [16] 1.03 µM | [17] 1.3 µM

COc1cc(Cl)c(OC)cc1Cl
active: [4] 0.0752 µM | [11] 3.97 µM
inactive: [3] | [6] | [7] | [13] | [19] | [8] | [12]

CC(C)NC(=O)N1CC(=O)N(c2cc(Cl)cc(Cl)c2)C1=O
inactive: [12]
active: [3] 13.5 µM | [4] 3.92 µM | [6] 4.68 µM | [11] 12.3 µM

C=CCOC(=O)C(C)(C)OC(=O)c1cc(-n2c(=O)cc(C(F)(F)F)n(C)c2=O)ccc1Cl
inactive: [5] | [10] | [11] | [7]
active: [3] 2.79 µM | [4] 0.168 µM

Cc1ccc(N=CN(C)C=Nc2ccc(C)cc2C)c(C)c1
inactive: [7]
active: [6] 0.673 µM | [11] 5.87 µM

O=C(Nc1ccccc1-c1ccc(Cl)cc1)c1cccnc1Cl
active: [4] 1.89 µM | [6] 4.95 µM | [11] 20 µM | [15] 50 µM | [17] 72.1 µM
inactive: [10] | [18] | [8] | [16] | [12]

Cc1cnc(C2=NC(C)(C(C)C)C(=O)N2)c(C(=O)O)c1 (stereo unspecified)
inactive: [5] | [10] | [6] | [11] | [7] | [8]
